Results from PubChem BioAssay (EPA / NIEHS).
Inconclusive results are not listed. Activity calls are given as the source filed them. Rule for the calls: active = hit-call score of the fitted dose curve at least 0.9, where 1 is the maximum; inconclusive = response in the unintended direction; inactive = score below 0.9.

Assay: ATG_M_32_TRANS: Attagene TRANS-FACTORIAL HepG2 Assay for M32 Transcription Factor (Internal Marker) (AID 2282984)
Details: HepG2 Attagene TRANS M32 internal marker reporter
Description: ATG_TRANS is a cell-based, multiplexed-readout assay that uses HepG2, a human liver cell line, with measurements taken at 24 hours after chemical dosing in a 24-well plate.ATG_M_32_TRANS is one of 30 assay component(s) measured or calculated from the ATG_TRANS assay. It is designed to make measurements of mRNA induction, a form of inducible reporter, as detected with fluorescence intensity signals by Reverse transcription polymerase chain reaction (RT-PCR) and Capillary electrophoresis technology.Data from the assay component ATG_M_32_TRANS was analyzed into 1 assay endpoint. This assay endpoint, ATG_M_32_TRANS, was analyzed in the positive analysis fitting direction relative to DMSO as the negative control and baseline of activity. Using a type of inducible reporter, measures of mRNA for gain-of-signal activity can be used to understand the background control at the transcription factor-level as they relate to the gene . Furthermore, this assay endpoint can be referred to as a secondary readout, because this assay has produced multiple assay endpoints where this one serves a background control function. To generalize the intended target to other relatable targets, this assay endpoint is annotated to the background measurement intended target family, where the subfamily is internal marker.
Human liver HepG2 cells are transiently transfected with multiple reporter transcription units (MRTUs) in 6-well plates using FuGene 6 reagent (Roche; 3 ml FuGene/1 mg DNA). The MRTU constructs are regulated by a cis-regulating element (promoter). […] A major difference between the CIS and TRANS system is that in CIS activities of endogenous TFs are measured, whereas the TRANS assay evaluates changes in activities of exogenous, chimeric NR-Gal4 proteins. […] At the end of 24 hour incubation, total RNA was isolated using TriZol reagent (Invitrogen). The isolated RNA is then reverse-transcribed using oligo(dT) primer and Mo-MLV reverse transcriptase (Invitrogen) with DNAse I (Ambion) treatment for 30 min. The one-tenth of the produced cDNA was amplified by PCR using Taq DNA polymerase (Invitrogen) and two reporter sequence-specific primers. The PCR products were fluorescently labeled by primer extension with 6-arboxyfluorescein (6-FAM) 5'-labeled reporter sequence-specific primer (2 min at 95 C, 20 s at 68 C and 10 min at 72 C) and these products were digested with 5U of HpaI (New England Biolabs) for 2h at 37 C. The fragments were purified using Qiaquick PCR columns (Qiagen), analyzed on an ABI 3130xL genetic analyzer (Applied Biosystems) with peak positions identified by using a set of X-rhodamine (ROX)-labeled MapMarker1000 molecular weight standards (BioVentures). The raw capillary electrophoresis data was processed using Attagraph software (Attagene).

SMILES	outcome
CC(C)Nc1nc(Cl)nc(NC(C)C)n1	inactive
CN=C=S	inactive
CCN(CC)c1nc(C)cc(OP(=S)(OC)OC)n1	inactive
Cn1c(-c2ccccc2)cc(-c2ccccc2)[n+]1C	inactive
N#CN=C1SCCN1Cc1ccc(Cl)nc1	inactive
COP(=S)(OC)SCn1nnc2ccccc2c1=O	inactive
CCOP(=O)(OCC)Oc1nc(Cl)c(Cl)cc1Cl	inactive
O=C(Nc1ccccc1-c1ccc(Cl)cc1)c1cccnc1Cl	inactive
CCOc1nc(F)cc2nc(S(=O)(=O)Nc3c(Cl)cccc3Cl)nn12	inactive
CCN(CC)C(=O)C(C)Oc1cccc2ccccc12 (stereo not given)	inactive
CC(C)N1C(=O)N(c2ccccc2)CSC1=NC(C)(C)C	inactive
O=P(O)(O)CCCl	inactive
CC1(C)CCC(=Cc2ccc(Cl)cc2)C1(O)Cn1cncn1 (stereo not given)	inactive
Cc1cc(C)nc(Nc2ccccc2)n1	inactive
COc1cc(Cl)c(OC)cc1Cl	inactive
CNC(=O)N(C)c1nnc(C(C)(C)C)s1	inactive
CS(=O)(=O)c1ccc(C(=O)C2C(=O)CCCC2=O)c([N+](=O)[O-])c1	inactive
CC1(C)C(C=C(Cl)Cl)C1C(=O)OC(C#N)c1cccc(Oc2ccccc2)c1 (stereo not given)	inactive
Clc1cccc(C(Cl)(Cl)Cl)n1	inactive
CC(C)N1C(=O)c2ccccc2NS1(=O)=O	inactive

SMILES	outcome
COCc1cnc(C2=NC(C)(C(C)C)C(=O)N2)c(C(=O)O)c1 (stereo not given)	inactive
CN/C(=N\[N+](=O)[O-])NCc1cnc(Cl)s1	inactive
CCCN(CC)CC1COC2(CCC(C(C)(C)C)CC2)O1 (stereo not given)	inactive
CCOP(=S)(OCC)Oc1nc(Cl)n(C(C)C)n1	inactive
COC(=O)N(C(=O)N1CO[C@@]2(C(=O)OC)Cc3cc(Cl)ccc3C2=N1)c1ccc(OC(F)(F)F)cc1	inactive
N#Cc1c(Cl)cccc1Cl	inactive
CS(=O)(=O)c1cc(C(F)(F)F)ccc1C(=O)c1cnoc1C1CC1	inactive
COCC(C)N(C(=O)CCl)c1c(C)csc1C (stereo not given)	inactive
COc1cc(OC)nc(NC(=O)NS(=O)(=O)c2ncccc2OCC(F)(F)F)n1	inactive
Nc1cnn(-c2ccccc2)c(=O)c1Cl	inactive
COP(=S)(OC)Oc1ccc([N+](=O)[O-])c(C)c1	inactive
N#Cc1c[nH]cc1-c1cccc2c1OC(F)(F)O2	inactive
O=C1C2CC=CCC2C(=O)N1SC(Cl)(Cl)Cl (stereo not given)	inactive
CCSC(=O)N1CCCCCC1	inactive
CC(C)(C)C(=O)C(Oc1ccc(Cl)cc1)n1cncn1 (stereo not given)	inactive
COC(=O)c1c(C(F)F)nc(C(F)(F)F)c(C2=NCCS2)c1CC(C)C	inactive
CC(C)NC(=O)N1CC(=O)N(c2cc(Cl)cc(Cl)c2)C1=O	inactive
CC1(C)C(C(=O)OC(C#N)c2cccc(Oc3ccccc3)c2)C1(C)C (stereo not given)	inactive
CCCCOCN(C(=O)CCl)c1c(CC)cccc1CC	inactive
Cc1c(COC(=O)[C@@H]2[C@H](/C=C(\Cl)C(F)(F)F)C2(C)C)cccc1-c1ccccc1	inactive
